In the library only some 3.3% were active in any assay of this set; here they are far more common.
PI5P4Ka inh: blocks human PI5P4K alpha kinase activity; max response, %; 1.2% of 330,000 active; P48426; PI5P4Kalpha enzyme, ADP-Glo luminescence, 60 min; active compounds read low; AID 652105; active = max response of -50% or lower; inconclusive = between -30% and -50%; inactive = -30% or higher; note: value at the top dose of about 77 µM; % is set by controls: 0 for no effect and ±100 for the full control effect
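Compounds were pin-transferred onto PI5P4Kalpha and substrate in HEPES pH 7.4 buffer with EGTA, CHAPS and 5% DMSO. ATP (5 microM final) started the reaction, which ran 60 minutes at room temperature before ADP-Glo detection.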
DRD3 agonist: agonists of human D3 dopamine receptor; P35462; D3R DiscoveRx beta-arrestin cells, luminescence, 90 min; max activation, %; 0.58% of 410,000 active; AID 652048; in the data active = max activation above about 30%; note: 0% is about no effect
Target sequence (P35462 whole entry, looked up): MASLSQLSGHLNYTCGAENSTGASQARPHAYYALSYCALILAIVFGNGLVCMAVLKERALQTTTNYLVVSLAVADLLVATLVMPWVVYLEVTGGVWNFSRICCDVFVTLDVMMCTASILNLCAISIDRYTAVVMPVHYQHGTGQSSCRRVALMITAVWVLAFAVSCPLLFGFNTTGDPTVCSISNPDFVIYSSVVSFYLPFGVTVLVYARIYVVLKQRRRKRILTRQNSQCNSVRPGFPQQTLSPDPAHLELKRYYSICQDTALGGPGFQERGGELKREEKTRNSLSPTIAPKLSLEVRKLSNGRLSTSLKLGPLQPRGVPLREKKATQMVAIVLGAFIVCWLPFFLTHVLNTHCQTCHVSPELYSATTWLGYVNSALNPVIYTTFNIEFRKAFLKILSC
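Agonist mode: compounds and dopamine controls were applied to plated cells for 90 min at 37 degrees C after an overnight attachment at 1500 cells/well. Luminescent read-out followed 30 - 60 minutes at room temperature with DiscoveRx detection reagent.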
D3 antag: antagonists of human D3 dopamine receptor. P35462. 2.5% of 360,000 active. D3R cells, DiscoveRx beta-arrestin luminescence, antagonist mode; active compounds read low. AID 652054. max response, negative = inhibition, %; in the data active = max response below about -50%; inconclusive = no clear call, values can overlap the other calls; note: % is set by controls: 0 for no effect and ±100 for the full control effect
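Cells expressing the human receptor were seeded at 1500 cells/well, incubated overnight at 37 degrees C in 5% CO2, then exposed to library compounds with dopamine controls for 90 minutes at 37 degrees C before luminescent detection.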
LDHA block: LDHA (human) enzyme inhibition; purified LDHA, NADH/diaphorase-resazurin fluorescence; active compounds read low; 0.15% of 480,000 active; activity change, % (values are at about 110 or 230 µM); P00338; AID 1347041; in the data active = activity change below about -30%; inconclusive = mostly about -25% to -30%;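 note: plate controls were DMSO wells for no effect and wells without enzyme for full effect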
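Human LDH5 at 2 nM final in Tris HCl pH 7.4 with 0.06 mM NADH and 0.2 mM pyruvate, reacted 5 minutes at room temperature. Remaining NADH coupled via diaphorase/resazurin; resorufin fluorescence read at 0 and 20 minutes, normalized to enzyme-free and DMSO wells.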
PI4K2A inh: blocks human PI4K2A kinase activity; Q9BTU6; purified PI4K2A, ADP-Glo luminescence, 1 h; active compounds read low; activity change, negative = inhibition, % at 76.9 µM; 0.13% of 420,000 active; AID 1346378; in the data active = activity change below about -50%; inconclusive = mostly about -30% to -49%;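 note: -100% = wells without enzyme as full effect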
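In this quantitative HTS, ADP production by PI4K2A was quantified luminescently after 1 h at ambient temperature; 100 microM adenosine served as plate-quality control.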
Starred values were filed as active, the others as inactive; ? = inconclusive; / = no result shown.

SMILES	PI5P4Ka inh	DRD3 agonist	D3 antag	LDHA block	PI4K2A inh
C[C@]12CC[C@@H]3c4ccc(OC(=O)N(CCCl)CCCl)cc4CC[C@H]3[C@@H]1CC[C@@H]2O	/	-3	/	/	-1
Cc1ccc(N2C(=O)NC(=O)/C(=C\c3ccoc3)C2=O)cc1	?	3	-3	-9	-7
C=C(Cl)CN1CCN(c2cccc(C(F)(F)F)c2)CC1	/	/	/	7	/
CC1OC(OC2C(O)CC(OC3C(O)CC(OC4CCC5(C)C(CC[C@@H]6[C@@H]5CCC5(C)C(C7=CC(=O)OC7)C(O)CC65O)C4)OC3C)OC2C)CC(O)C1O (some centres not stated)	/	/	/	1	/
O=C(Cc1n[nH]c(=O)c2ccccc12)N1CCN(Cc2cccc3ccccc23)CC1	/	/	/	0	/
N#CCCNC(=O)CCl	/	/	/	1	/
CCOC(=O)C1=C(N)OC(C)=C(C(=O)OCc2ccccc2)C12C(=O)Nc1ccc(Br)cc12 (configuration not stated)	/	/	/	15	/
CC(NC(C)c1ccccc1F)C(=O)c1c[nH]c2ccccc12 (configuration not stated)	/	/	/	7	/
COc1ccc2ccccc2c1CNCCc1c[nH]c2ccccc12	/	/	/	6	/
C=C1C(=O)OC2CC(C)C3C=CC(=O)C3(C)C(O)C12 (configuration not stated)	3	-26	-75*	-1	?
CCCCC(=O)N/N=C/c1c(O)n(CCc2ccccc2)c(=O)[nH]c1=O	-58*	-17	-23	7	2
NC(=O)C1(N2CCCCC2)CCN(Cc2ccccc2)CC1	/	-29	-68*	4	-1
COC(=O)C1=C(c2cc3ccccc3o2)C[C@@H]2CC[C@H]1N2C(=O)NCCNC(C)=O	-4	41*	8	-3	-4
COc1ccccc1N1CCN(Cc2cc(C)c(C)cc2O)CC1	-5	-16	-84*	-1	1
CC(=NCCN1CCCCC1)c1c(O)n(Cc2ccccc2)c(=O)[nH]c1=O	/	-7	-21	3	5
CCCN1C(=O)NC(=O)C2(Cc3c(ccc4ccccc34)N(C)C2)C1=O (configuration not stated)	/	/	/	34	/
O=C(/C=C/c1c[nH]c2ccccc12)c1c(O)n(CCc2ccccc2)c(=O)[nH]c1=O	-56*	3	-6	-5	-2
C[n+]1c(-c2ccccc2)cc(CCCCc2cc(-c3ccccc3)[n+](C)c(-c3ccccc3)c2)cc1-c1ccccc1	?	-22	-73*	-5	0
Cc1ccc(CN2Cc3ccc(Br)cc3-n3nncc3C2)cc1	4	-11	-55*	0	-3
O=c1[nH]c(=S)n(C2CC2)c(O)c1C=NCc1ccc(F)cc1	15	2	19	-8	3
COc1ccccc1N1C(=O)NC(=O)/C(=C/c2ccc3c(c2)Cc2ccccc2-3)C1=O	?	-10	-14	-33*	-20
COCCNC(=O)c1c(NC(=O)c2ccc(Br)o2)n(Cc2ccccc2)c2nc3ccccc3nc12	0	3	-9	0	3
Cc1[nH]nc2c1C(c1ccc(-c3ccccc3Cl)o1)SCC(=O)N2 (configuration not stated)	/	/	/	4	/
COc1ccc(CN2C(=O)NC(=O)/C(=C\c3cccc(OC)c3OC)C2=O)cc1	-28	1	3	-31*	-19
Cc1[nH]c2ccccc2c1C=C(C#N)C#N	/	/	/	6	/
SMILES	PI5P4Ka inh	DRD3 agonist	D3 antag	LDHA block	PI4K2A inh
N#CC(C#N)=NNc1ccc(S(N)(=O)=O)cc1	-107*	-5	-12	-45*	-17
CCN(CCCl)c1cc(CN(C)C)cc(NC(=O)c2ccc(C(=O)Nc3cc(CN(C)C)cc(N(CC)CCCl)c3)cc2)c1	?	-12	-84*	5	-1
CCOC(=O)C1CCN(/C=C2/C(=O)NC(=O)N(Cc3ccco3)C2=O)CC1	-73*	7	-6	-3	1
COc1ccccc1CCNC1CCC(C(C)(C)C)CC1 (configuration not stated)	/	-38	-74*	-9	8
O=c1oc2ccccc2c(O)c1C(c1ccc([N+](=O)[O-])cc1)c1c(O)c2ccccc2oc1=O	?	-14	-18	-67*	-5
O=C(NC(NC(c1ccccc1)C(Cl)Cl)C(Cl)(Cl)Cl)c1ccccc1 (configuration not stated)	/	/	/	0	/
CN(C)CCSC1c2ccccc2CSc2ccccc21 (configuration not stated)	-11	-19	-102*	-8	-5
COc1ccccc1NC(=O)c1cn(C)c2ccccc12	/	/	/	2	/
COc1cc(/C=C2\C[C@H]3[C@@H]4CC=C5C[C@@H](N6CCCC6)CC[C@]5(C)[C@H]4CC[C@]3(C)[C@H]2O)cc(OC)c1OC	-4	-28	-70*	5	-4
Cc1cc(N2CCCCC2)ccc1C=C1C(=O)N(C)C(=S)N(C)C1=O	-60*	3	14	7	-4
Oc1c(Cl)cc(Cl)cc1CN1CCN(Cc2ccccc2)CC1	/	-39	-51*	0	1
CCN1CCN(Cc2cc(Br)ccc2O)CC1	-3	-5	-73*	-5	-3
Cc1ccccc1-n1c(O)c(/C=N/NC(=O)c2ccccc2O)c(=O)[nH]c1=S	-69*	-6	-3	-3	2
O=C(Nc1cccc(F)c1)c1cn(Cc2ccccc2)nc1-c1ccccc1	/	/	/	8	/
O=C1CC=C2C3CC4N(CCC45c4ccccc4N1C25)CC3=CCO (configuration not stated)	17	3	8	2	-3
O=C1NC(=O)N(Cc2ccccc2)C(=O)/C1=C/c1cnc(-c2ccccc2)nc1	-73*	-5	-9	-16	-14
O=C(N/N=C/c1c(O)n(-c2ccccc2)c(=S)[nH]c1=O)c1ccccc1	-54*	11	-2	1	3
CN1CCC(OC(=O)c2ccccc2)(c2ccccc2)C(C)(C)C1 (configuration not stated)	/	/	/	4	/
CCOC(=O)[C@]12Cc3cc(Cl)ccc3[C@H]1N(C1CCCCC1)C(=O)c1cc(OC)ccc12	?	-13	-123*	-3	17
CCOC(=O)c1cccc(C2=C(CNC(=O)c3ocnc3C)[C@H]3CC[C@@H](C2)N3Cc2ccccc2)c1	-2	-12	-2	-1	-6
ON1C2CCCCC2N(O)C1c1ccco1 (configuration not stated)	/	/	/	2	/
CCCCCCCCc1ccc(O)cc1	70	/	/	2	2
C[C@H]1O[C@@H](O[C@H]2[C@@H](O)C[C@@H](O[C@H]3[C@@H](O)C[C@H](O[C@H]4CC[C@@]5(C)[C@H](CC[C@@H]6[C@@H]5CC[C@]5(C)[C@@H](C7=CC(=O)OC7)CC[C@]65O)C4)O[C@@H]3C)O[C@@H]2C)C[C@H](O)[C@@H]1O	/	/	/	-12	/
CCc1ccc(N2C(=O)NC(=O)/C(=C\c3cc(C)n(-c4cc(C(=O)O)cc(C(=O)O)c4)c3C)C2=O)cc1	-64*	-9	11	0	-12
Cc1cccc(-c2nn3c(=O)cc(CN4CCN(C(=O)COc5ccccc5C)CC4)nc3s2)c1	/	/	/	1	/
Oc1c(Br)c(Br)c(Br)c(Br)c1Br	-60*	-85	-55*	?	1
O=C(c1cn(CCCOc2ccccc2Cl)c2ccccc12)C(F)(F)F	/	/	/	0	/
COc1ccccc1CN1CCCC(C(=O)c2ccccc2SC)C1 (configuration not stated)	-5	-7	?	-6	-3

Screens as filed in PubChem BioAssay.
